Results on 51 compounds are retold here after ChEMBL document CHEMBL4513216, “Probing the Open Global Health Chemical Diversity Library for Multistage-Active Starting Points for Next-Generation Antimalarials” (ACS Infect Dis, 2020).

The structures appear in SMILES notation. In all, about 69,000 compounds went through this assay and about 8,600 (12%) showed an effect of 50% or more. Many of the other results were omitted from the sample, so strong results are more common in it than they were.

In the assay the test system is Plasmodium berghei. Put plainly: Screen against P. berghei liver stage (PbLuc), transformed with Luciferase, at 10uM. The assay is classed as functional, HepG2. Particulars: tested at 10 uM.
Regarding `CC(C)[C@@H]1CN(c2ccc(F)cn2)C[C@H]1NS(C)(=O)=O`, the INHIBITION is on record as 30.9%. In the case of `CCC(C)N(Cc1cccnc1)Cc1cc2c(cc1Cl)OCO2` (stereo unspecified), the INHIBITION is listed as 58.5%. Consider `CNc1nc(C)c(C(=O)N2CCCCC2CCc2ccccc2)s1` (stereo unspecified), for which the INHIBITION is -14.7%.

On to `O=C1CN(S(=O)(=O)c2ccc(F)cc2)CC(O)CN1CC1CC1` (stereo unspecified), for which the INHIBITION is on record as 4.07%.

`COCCn1ccc2c(NC(=O)c3n[nH]c4c3CCCC4)cccc21`: the INHIBITION amounted to 14.8%. In the case of `CC(C)n1nc(Cn2cccc2)c2c1CN(C1CCOCC1)C2`, the INHIBITION is reported as 23.3%.

Consider `Cc1nc(C2CCNCC2)cc(N(C)Cc2cc3cc(F)ccc3[nH]2)n1`, for which the INHIBITION is 33.5%. On to `Cc1cc(C)n(CC2CCCN2Cc2ncc(C(C)(C)C)o2)n1` (stereo unspecified), for which the INHIBITION worked out at -25.6%. The figure for `CCN1CCN(C(=O)c2[nH]c3ccccc3c2Cl)[C@H]2CS(=O)(=O)C[C@H]21` is -9.87%; for `Cc1cnn(CC2CN(Cc3nccn3CC(F)(F)F)CCO2)c1` (stereo unspecified) it is 29.7%.

On to `CCOCC1CN(C(=O)CS(C)(=O)=O)Cc2cnn(C)c21` (stereo unspecified), for which the INHIBITION was 19.5%. Next, `CN1CCC(NC(=O)NCc2csc(Br)c2)CC1`: 45.9%. For the compound `Cc1nnc(N2CC[C@@H](OCC3CC3)[C@@H](Cc3ccccc3)C2)s1`, the INHIBITION is 92.5%.

As for `N#Cc1cccc(CN2CC[C@@H]3CO[C@@H](CN4CCCC4)[C@@H]3C2)c1`, the INHIBITION is given as 23.3%.

As for `COCc1cc(N2CCN(Cc3ccncc3)CC2)n2nccc2n1`, the INHIBITION is listed as 48.5%. Turning to `CN1CCC2(CC1)CN(C(=O)c1cnccn1)Cc1ccccc12`, the INHIBITION is on record as 18.3%. Regarding `COC1COC2(CCN(C(=O)c3ccccc3F)CC2)C1` (stereo unspecified), the INHIBITION is 62.9%. For `COc1cccc(-n2cc(-c3ccnc(NC(CO)C(C)C)n3)cn2)c1` (stereo unspecified), the INHIBITION is listed as -40.6%.

Turning to `Cc1nc2c(c(C)c1CC(=O)Nc1ccccc1F)c(=O)[nH]n2C`, the INHIBITION is given as 60.9%. As to `O=C(c1cccnc1N1CCCCC1)N1CCCC(n2ccnc2)C1` (stereo unspecified), the INHIBITION was determined as 22.55%. Consider `Cc1cc(=O)[nH]cc1C(=O)N1Cc2ccccc2N(C)CC1C` (stereo unspecified), for which the INHIBITION is 52.6%. As for `Cn1nc(CN2CCC(c3ccncc3)CC2)c2c(Cl)cccc21`, the INHIBITION was -18.1%.

On to `CC(C)NC(=O)[C@@H]1C[C@H]2OCC[C@H]2N(Cc2ccc3ccccc3n2)C1`, for which the INHIBITION was 19.4%.

Take `O=C1[C@H]2CN(C3CCOCC3)C[C@H]2CN1Cc1cccc(F)c1`: the INHIBITION worked out at 1.48%. For `Cc1nnc2n1CCN(C(=O)C1CCN(Cc3ccccc3)CC1)C2`, the INHIBITION is recorded as 35.7%.

`Cc1nc(CN2CCC3(C2)CN(Cc2ccco2)C3)cs1`: the INHIBITION is 56.6%. As for `CC1CCN(C(=O)CSCCN2CCOCC2)CC1`, the INHIBITION worked out at 85.6%. For `COc1ccccc1CN1CC[C@H]2[C@@H](C1)[C@H](c1ccsc1)CN2C(C)=O`, the INHIBITION is listed as 24.8%. For `c1cc(-c2n[nH]cc2-c2ccnc(N3CCCCCC3)n2)ccn1`, the INHIBITION was determined as 50.1%. `COc1ccc(NC(=O)c2nc3ccccc3n(C)c2=O)c(OC)c1`: the INHIBITION was found to be 3.19%. Take `CCN(CC)C(CNCc1ccc(OC)c(F)c1)c1ccco1` (stereo unspecified): the INHIBITION was -75%.

In the case of `CNC(=O)c1ccc2c(c1O)OC(C)(C)C2`, the INHIBITION was 30%.

In the case of `COc1ccc(C(C(=O)O)N(C)Cc2ccon2)cc1Cl` (stereo unspecified), the INHIBITION was -23.5%. Take `COc1cc(NC(=O)C2CC(=O)N(c3cccc(Br)c3)C2)ncn1` (stereo unspecified): the INHIBITION is recorded as 63.8%.

For the compound `CN(C)C(=O)c1noc2c1CN(C(=O)CCCN1CCCCC1)CC2`, the INHIBITION was 41.5%. On to `Cc1csc(C(=O)N2CCC3(CC(N(C)c4ccncn4)C3)C2)c1` (stereo unspecified), for which the INHIBITION came out at -10.8%. On to `O=C(N1CCCC1)N1CCc2onc(COc3cccnc3)c2C1`, for which the INHIBITION is 20.6%. Turning to `N#Cc1ccc(OCCN2CCn3c(nnc3C3CC3)C2)cc1`, the INHIBITION came to 11.2%. Regarding `Cc1cnn(CC2CCCN2CC(=O)NC2CCN(C3CC3)CC2)c1` (stereo unspecified), the INHIBITION came to -42.3%. For the compound `CN(C)C(=O)c1ccc(C2CCCN2C(=O)c2cccc3c2OCC3)s1` (stereo unspecified), the INHIBITION came out at 81.1%. Consider `CCCS(=O)(=O)N1C[C@@H](Oc2ccccn2)[C@H]2OCCC[C@H]21`, for which the INHIBITION was found to be -21.1%. Next, `CCn1ccnc1CN1CCN(CC(=O)NC(=O)NC2CC2)CC1`: -3.95%.

With `CC(=O)c1ccc(CNC(=O)c2cc(C#N)cn2C)nc1C`, the INHIBITION was 12%. On to `Cc1nc(C)n(CC2CN(CCC(=O)N3CCCCC3)CCO2)n1` (stereo unspecified), for which the INHIBITION stood at 21.5%. Take `COc1ccc(C(=O)N(Cc2cnn(C)c2)C(C)C)cc1OC(F)F`: the INHIBITION was found to be 33.3%. Regarding `O=C(Cc1c[nH]c2ncccc12)NCC(O)c1ccccc1F` (stereo unspecified), the INHIBITION is recorded as 26.05%.

For `O=C(c1ccno1)N1CCOC[C@H](Oc2ccc(C(F)(F)F)cc2)C1`, the INHIBITION was determined as 50.2%. For `Cc1ccc(-c2ncc(CNc3cnccc3CO)s2)cc1`, the INHIBITION is recorded as 80%. As to `CCOC(=O)C(C)Nc1cccc(COCc2ccco2)c1` (stereo unspecified), the INHIBITION is on record as 12.1%.

For the compound `c1cc(C2CC2)n2cnc(C3CN(Cc4nccs4)CCO3)c2c1` (stereo unspecified), the INHIBITION is 15.7%. As for `Cc1cc(C2CCCN(CCNS(=O)(=O)c3ccccc3)C2)n[nH]1` (stereo unspecified), the INHIBITION was found to be 11.9%.
